The list is not random: actives were taken first. Their share in the collection is about 3.5%.
Pf apPOL inh = Pf-apPOL DNA polymerase inhibition | Recombinant Pf-apPOL, molecular beacon fluorescence, 1.5 h | inhibition, % at 10 µM | actives 0.25% (n = 210,000) | AID 1794808
mHTT CaM bind = inhibitors of human mutant huntingtin-calmodulin interaction | actives 3.6% (n = 190,000) | P42858 | inhibition, % at 15 µM | AlphaScreen His-mHTT/GST-CaM binding, luminescence;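 also: 0% = both proteins with DMSO and 100% = one protein alone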
The depositor's hits bear a star; . = no result given. Rule as the data show it: active = inhibition above about 50%; inactive = the rest.

SMILES | Pf apPOL inh | mHTT CaM bind
O=C(C1CCN(CC2CC=CCC2)CC1)N1CCCC1 (stereo unspecified) | -3 | 2
O=C(c1cccc(C(F)(F)F)c1)N1CCN(c2nc(CN3CCOCC3)cs2)CC1 | -7 | 6
COCCCNC(=O)C1CCN(c2nnc(-c3ccc(C)cc3)o2)CC1 | -6 | 16
COc1ccc(-c2nc3n(n2)C(c2ccc(OC)c(OC)c2)C2=C(CCCC2=O)N3)cc1 (stereo unspecified) | -1 | 16
COc1ccc(CNC(=O)C2CCN(c3nccc(C)n3)CC2)cc1 | 1 | -2
CCCCC[C@@H](C)N1C[C@@H](COCc2ccccc2)Oc2cc(N3CC[C@H](O)C3)ccc2S1(=O)=O | -3 | 90*
O=[N+]([O-])c1cc(-c2nc(-c3ccccc3)c(-c3ccccc3)[nH]2)c(O)c([N+](=O)[O-])c1 | -11 | 1
Fc1ccc(C2Nc3ccc(F)cc3C3C=CCC32)cc1 (stereo unspecified) | -1 | 94*
O=C1/C(=C/c2c[nH]c3ccccc23)Sc2ccccc21 | -5 | 13
COc1cccc(C2CC(=O)Nc3n[nH]c(-c4ccc(Cl)cc4)c32)c1 (stereo unspecified) | 3 | 34
O=C(NCCOc1ccc(F)cc1)c1cc(C2CC2)on1 | -37 | -24
CCC(=O)NC(c1ccc(C)cc1)c1ccc2cccnc2c1O (stereo unspecified) | 0 | 100*
O=S1(=O)N=Nc2c3ccccc3c(O)c3cccc1c23 | . | 22
Cc1ccnc(NC(c2ccc3c(c2)OCO3)c2ccc3cccnc3c2O)c1 (stereo unspecified) | 1 | 99*
CS(=O)(=O)N(Cc1ccccc1)c1ccccc1C(=O)NCCSc1ccc(Cl)cc1 | -12 | 52*
Cc1cc(/C=C2\NC(=O)N(Cc3ccc(Cl)cc3)C2=O)c(C)n1-c1ccc(C#N)cc1 | -4 | 51*
COc1cccc(NC(=O)c2cc3c(n2C)CCN(Cc2ccc(F)cc2)C3)c1 | -6 | 26
O=c1/c(=C/C=C/c2ccccc2)sc2nc(-c3cccs3)nn12 | 0 | 52*
CCc1ccc(-c2cc(O)cc3sc(=O)oc23)cc1 | 6 | 73*
O=[N+]([O-])c1ccc(-c2csc(Nc3cc(Cl)cc(Cl)c3)n2)cc1 | 0 | 2
O=C(Cn1cnc2c(oc3ccccc32)c1=O)Nc1cc(F)ccc1F | -3 | -1
Cc1cccc(-n2nc3c(c2NC(=O)C(C)C)CS(=O)C3)c1C (stereo unspecified) | -2 | -1
O=[N+]([O-])c1cccc(NCc2c(O)ccc3oc4c(c23)CCCC4)c1 | 9 | 97*
CN(C)S(=O)(=O)c1ccc(C(=O)NC(C)(C)CO)o1 | -3 | 100*
COc1cc(C2C(C#N)=C(N)Oc3c2oc(CO)cc3=O)c([N+](=O)[O-])cc1OC (stereo unspecified) | 4 | 22
SMILES | Pf apPOL inh | mHTT CaM bind
COc1ccc(-c2nccc(C3CCCN(C(=O)c4cccs4)C3)n2)cc1 (stereo unspecified) | -5 | 11
N#CC1=C(N)Oc2n[nH]c(-c3cccc([N+](=O)[O-])c3)c2C1c1ccc(O)cc1 (stereo unspecified) | 7 | 14
C=CCNC(=O)c1cc([N+](=O)[O-])cc2c1-c1ccc([N+](=O)[O-])cc1C2=O | 2 | .
CN(C)c1ccc(/C=C2/N=C(c3ccc(Cl)cc3)OC2=O)cc1 | 0 | 3
Cc1ccccc1CC(=O)Nc1nnc(C2CC(=O)N(c3ccccc3)C2)o1 (stereo unspecified) | -3 | 50*
Cc1ccc(-c2csc3ncnc(Nc4ccc(N5CCOCC5)cc4)c23)cc1 | 0 | 60*
CC(C)(C)c1ccc(NC(=O)NCCn2ncccc2=O)cc1 | -3 | 2
CC(C)N(Cc1c[nH]c2ccccc12)C(=O)Nc1ccc(Cl)c(Cl)c1 | -16 | 68*
COc1ccc(NC(=O)C2CC(=O)N(CCc3c[nH]c4ccc(OC)cc34)C2)cc1 (stereo unspecified) | 10 | 36
CCN1C(=C(C#N)C#N)Sc2ccc(OC)cc21 | . | -6
O=C(Nc1ccc(Cl)cc1F)N1CC2CC1CC2NS(=O)(=O)c1ccccc1 (stereo unspecified) | -4 | -2
O=C(NC(Nc1ccccc1Cl)C(Cl)(Cl)Cl)c1cc([N+](=O)[O-])cc([N+](=O)[O-])c1 (stereo unspecified) | -5 | 61*
COc1cc(CN2CCN(c3cccc(C)c3C)CC2)cc(Br)c1O | 2 | 55*
COc1ccc(C=C2Oc3cc(OCC(=O)c4ccc(OC)cc4)ccc3C2=O)cc1 | -3 | -1
CC(=O)c1ccc(Oc2ccc([N+](=O)[O-])cc2)cc1 | -3 | 0
Cc1cc(NS(=O)(=O)c2ccc(NC(=O)c3ccccc3Br)cc2)nc(C)n1 | -3 | -2
CNc1nc(C)c([N+](=O)[O-])c(Nc2ccc(OC)cc2)n1 | -4 | 6
O=C(NCCN1CCCC1)c1cn2ccccc2n1 | -8 | 12
CC(C)Cc1nnc(NS(=O)(=O)Cc2ccccc2)s1 | -1 | 0
CC(C)N1CCN(C(=O)CC2Sc3ncccc3N(C)C2=O)CC1 (stereo unspecified) | 0 | -13
O=C(CCc1ccc2cc[nH]c2c1)NCC1CC1 | -2 | 1
